The values that follow come from PubChem BioAssay (NCATS).

Common to all, as to assay: Primary qHTS to identify gynecologic anti-cancer compounds using libraries of approved drugs and bioactive compounds (AID 1345084); further: nearly all actives have a fitted effect of over 55% in size
(In general: Quantitative high-throughput screening tests each substance at several concentrations.)

In assay [1] the test system is C33A. As to conditions: Gynecologic cancer cell panel viability, ATPlite luminescence, 48 h; series mostly up to 57.5 µM. The procedure, abridged:
(§1)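 Cell viability after 48 h drug treatment, ATPlite luminescence readout; five doses.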
(In ATP-based viability assays light output follows the ATP content of the culture.)

Assay [2] has as its system CAOV3. Particulars: Gynecologic cancer cell panel viability, ATPlite luminescence, 48 h; series mostly up to 57.5 µM. In a few lines: as §1
Assay [3] deals with CASKI. Particulars: Gynecologic cancer cell panel viability, ATPlite luminescence, 48 h; series mostly up to 57.5 µM. In a few lines:
as §1

Assay [4] deals with Hek293T. Particulars: Gynecologic cancer cell panel viability, ATPlite luminescence, 48 h, control line for the selectivity index; series mostly up to 57.5 µM. The procedure, abridged:
as §1

The subject of assay [5] is JEG-3. As to conditions: Gynecologic cancer cell panel viability, ATPlite luminescence, 48 h; series mostly up to 57.5 µM. In a few lines:
as §1

The subject of assay [6] is OV90. As to conditions: Gynecologic cancer cell panel viability, ATPlite luminescence, 48 h; series mostly up to 57.5 µM. In a few lines:
as §1

Assay [7] has as its system SKOV3. As to conditions: Gynecologic cancer cell panel viability, ATPlite luminescence, 48 h; series mostly up to 57.5 µM. In a few lines: as §1
The subject of assay [8] is Es-2. Particulars: Gynecologic cancer cell panel viability, ATPlite luminescence, 48 h; series mostly up to 57.5 µM. The procedure, abridged: as §1
In assay [9] the test system is PA-1. Particulars: Gynecologic cancer cell panel viability, ATPlite luminescence, 48 h; series mostly up to 57.5 µM. In a few lines: as §1
Assay [10] deals with Tov-21-G. As to conditions: Gynecologic cancer cell panel viability, ATPlite luminescence, 48 h; series mostly up to 57.5 µM. In a few lines:
as §1

Assay [11] deals with Tov112D. Particulars: Gynecologic cancer cell panel viability, ATPlite luminescence, 48 h; series mostly up to 57.5 µM. The procedure, abridged:
as §1

Assay [12] concerns HeLa. As to conditions: Gynecologic cancer cell panel viability, ATPlite luminescence, 48 h; series mostly up to 57.5 µM. In a few lines:
as §1

Each structure is given as a SMILES string. Results filed as inconclusive are left out. Unmarked numbers belong to inactive results. Activity calls are given as the source filed them. The call rests on the fitted dose curve; in most records, active means well fitted cell-killing curve with a large enough effect; inconclusive means small, poorly fitted or top-dose-only effect, or effect the other way; inactive means flat fitted curve, though single readings scatter. *1 amine or outer side, *2 acyl side, *3 side chain or, on linkers, in order; H or OH if unused. Where a SMILES comes first, the peptide text is derived from it. Bridges are numbered along the chain shown (N, C = ends). [ ]: non-standard residue; d: D form. The star is where a group is joined. ξ: configuration not given here. ξhTyr(3S-OH,4S-OH,3'-OSO3H) = NC(C(=O)O)[C@H](O)[C@@H](O)c1ccc(O)c(OS(=O)(=O)O)c1; Orn(4R-OH,5R-OH) = O=C([C@H](C[C@@H](O)[C@@H](O)N[*:3])N[*:1])[*:2]; X2 = CCCCCOc1ccc(-c2cc(-c3ccc(C(=O)*)cc3)no2)cc1; X3 = C[C@H]1CN([*:1])C(C(=O)[*:2])[C@H]1O; ξGln(3R-OH) = NC(=O)C[C@@H](O)C(N)C(=O)O; ξPro(4R-OH) = O=C(O)C1C[C@@H](O)CN1; ξThr(3R) = C[C@@H](O)C(N)C(=O)O
Potency means the concentration at half of the fitted maximal effect.

In the case of `N#Cc1ccc(C2CCCc3cncn32)cc1` (stereo unspecified), the Potency entry in assay [1], in assay [2], in assay [4], in [5], in assay [6] and in assay [7] was “inactive” in each case. Moreover, in assay [3], the compound was classed as inactive.

Turning to `C=C1[C@H](OC(C)=O)[C@H]2[C@@H](OC(C)=O)C(C)C[C@]2(OC(C)=O)C(=O)[C@H](C)/C=C/C(C)(C)C(=O)[C@H](OC(=O)C(C)C)[C@H]1OC(C)=O` (stereo partly specified), the Potency result in [1], in [2], in assay [8], in [4], in assay [5] and in [6] was “inactive” throughout. Further, the Potency result in assay [9], in assay [7], in [10] and in [11] was “inactive” throughout. In addition, the compound was called inactive in assay [3].

`O=C(O)c1ccnc2cc(C(OCC3CCC(F)(F)CC3)c3ccccc3Cl)[nH]c12` (stereo unspecified): the Potency result in assay [1], in [2], in assay [8], in assay [4], in [5] and in [6] was “inactive” in each case. Further, the Potency result in assay [9], in assay [7], in assay [10] and in [11] was “inactive” each time. For the same compound, the outcome in assay [3] was inactive.

As for `CCOC(=O)CSc1nc2c(sc3ccccc32)c(=O)n1CCCN1CCCC1`, the Potency entry in [1], in [2], in [8], in assay [4], in assay [5] and in assay [6] was “inactive” in each case. Moreover, the Potency result in [9], in [10] and in assay [11] was “inactive” throughout. The call in [3] was inactive.

As to `COc1cc(C2OCC3(O)C(c4ccc(O[C@@H]5O[C@H](CO)[C@@H](O)[C@H](O)[C@H]5O)c(OC)c4)OCC23O)ccc1O` (stereo partly specified), the Potency result in assay [1], in assay [2], in assay [8], in assay [12], in assay [5] and in assay [6] was “inactive” each time. Besides, the Potency entry in assay [9], in assay [7], in assay [10] and in [11] was “inactive” in each case. Moreover, the call in assay [3] was inactive.

Take `CCCCCOc1ccc(-c2cc(-c3ccc(C(=O)N[C@H]4C[C@@H](O)[C@@H](O)NC(=O)C5[C@@H](O)[C@@H](C)CN5C(=O)C([C@H](O)CC(N)=O)NC(=O)C([C@H](O)[C@@H](O)c5ccc(O)c(OS(=O)(=O)O)c5)NC(=O)C5C[C@@H](O)CN5C(=O)C([C@@H](C)O)NC4=O)cc3)no2)cc1` (stereo partly drawn) (X2-[Orn(4R-OH,5R-OH)][ξThr(3R)][ξPro(4R-OH)][ξhTyr(3S-OH,4S-OH,3'-OSO3H)][ξGln(3R-OH)][X3]; lactam 1-C): the Potency entry in assay [1], in [2], in [8], in assay [12], in assay [4] and in assay [5] was “inactive” throughout. Also, the Potency entry in [6], in assay [9], in assay [7], in [10] and in [11] was “inactive” in each case.

Regarding `C=C1C2CCC3C(CCC4[C@@]3(C)CCC[C@@]4(C)C(=O)O)(C2)[C@@H]1OC(=O)/C(C)=C\C` (stereo partly specified), the Potency entry in assay [1], in [2], in assay [5], in assay [6] and in assay [7] was “inactive” in each case. In [3], the call was inactive.

As for `C[C@H]1CC[C@H]2[C@@H](C=C[C@@](C)(O)[C@]2(C)C(=O)CCO)C1`, the Potency result in assay [1], in assay [2], in assay [8], in assay [12], in assay [4] and in assay [6] was “inactive” throughout. Moreover, the Potency entry in assay [9], in assay [7], in [10] and in [11] was “inactive” in each case. For the same compound, the outcome in assay [3] was inactive.

Turning to `C=Cc1cc2oc(-c3ccc(O)c(F)c3)nc2cc1O`, the Potency result in [1], in [2], in assay [8], in assay [4], in [5] and in [9] was “inactive” each time. The Potency result in [7], in assay [10] and in [11] was “inactive” throughout. For the same compound, in assay [3], the result was inactive. Further, in assay [6], the Potency was 25.1 µM (active).

In the case of `COc1ccc2c(c1)N1C(=O)C[C@@]34C=CC[N@+]5([O-])CC[C@H]2[C@H](CC3)[C@@]145`, the Potency entry in assay [1], in [2], in assay [8], in assay [12], in assay [4] and in assay [5] was “inactive” in each case. Further, the Potency result in assay [7], in assay [10] and in assay [11] was “inactive” each time. In addition, the compound was classed as inactive in assay [3].

On to `CC(=O)O[C@@H]1C(O)C[C@@]2(C)C(CC[C@@H](C)C23Cc2c(O)cc4c(c2O3)CNC4=O)C1(C)C` (stereo partly specified), for which the Potency entry in assay [1], in assay [2], in [8], in [4], in assay [5] and in assay [6] was “inactive” in each case. For the same compound, the Potency result in [9], in assay [10] and in assay [11] was “inactive” each time. In assay [3], the compound was classed as inactive.

For the compound `Cc1nnc(-c2sc(NC(=O)[C@H](C(C)C)n3c(=O)[nH]c4ccccc4c3=O)nc2C)o1`, the Potency result in assay [1], in assay [2], in [12], in assay [4], in assay [5] and in assay [6] was “inactive” in each case. Besides, the Potency entry in [9], in [7] and in assay [11] was “inactive” throughout. In addition, the result in [3] was inactive.

For the compound `C/C1=C\CC(C)(C)/C=C/C/C(C(=O)O)=C/CC1`, the Potency result in assay [1], in assay [2], in assay [8], in [12], in assay [4] and in [6] was “inactive” each time. For the same compound, the Potency entry in assay [9], in assay [7], in [10] and in assay [11] was “inactive” throughout. Besides, in assay [3], the compound was classed as inactive.

Regarding `CC(C)(O)C1OC1C1=CC(=O)C2(C)OC2C1O` (stereo unspecified), the Potency result in assay [1], in assay [2], in assay [8], in assay [12], in assay [4] and in assay [5] was “inactive” in each case. In addition, the Potency result in [6], in assay [9], in assay [10] and in assay [11] was “inactive” each time.

Regarding `C/C=C1\[C@H](O[C@@H]2O[C@H](CO)[C@@H](O)[C@H](O)[C@H]2O)OC=C(C(=O)OCCc2ccc(O)cc2)[C@H]1CC(=O)OCCc1ccc(O)cc1`, the Potency entry in assay [1], in assay [2], in assay [8], in assay [12], in assay [4] and in assay [6] was “inactive” in each case. Also, the Potency result in assay [9], in assay [7], in assay [10] and in [11] was “inactive” throughout.

As to `C=C1CCC2C(C)(C(=O)OC)CCCC2(C)C1CCC1=CCOC1=O` (stereo unspecified), the Potency entry in [1], in [8], in [12], in [4], in assay [5] and in [6] was “inactive” in each case. For the same compound, the Potency entry in [9], in assay [7], in assay [10] and in [11] was “inactive” throughout. In assay [3], the call was inactive.
